Bioassay records from PubChem BioAssay.
CYP2C19 act – human CYP2C19 activators, primary screen, biochemical, luminescence | Cytochrome P450 2C19 (Homo sapiens), P33261 | recombinant CYP2C19, luciferin-H EGE luminescence; active compounds read high; 0 = fully inhibited enzyme, 1 = untreated enzyme | activation factor at 5 µM | 96,000 tested, under 10 active;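 active means activation factor of at least 2 at 5 µM in the primary screen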;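 further: 0 = wells with 2.5 mM tranylcypromine and 1 = vehicle-only wells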
PTK2B oligo ant – antagonists of Pyk2 self-association, primary screen, Q293 cells, FERM NanoBiT luminescence, HTS; AID 1347419, 2020; 99,000 tested, 0.83% active; z-score (the deposit names both 25 µM and 10 µM); Protein-tyrosine kinase 2-beta (Homo sapiens), Q14289; active compounds read low;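 active means Z-score of -3 or lower, scaled per plate to the spread of control and sample wells; inactive means z-score above -3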;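 further: negative z-score means lost luminescence so less FERM oligomerization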
CYP2C19 inhib – blockers of cytochrome P450 2C19 activity – biochemical, luminescence, ADME assay, primary screen | P33261 | CYP2C19 Supersomes, luciferin-H EGE luminescence, 30 min | inhibition, % at 5 µM | 96,000 tested, 21% active | AID 778, 2007;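 active means CYP2C19 inhibition above a set limit at 5 µM in the primary screen, cut at about 50% in these data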;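 further: plate controls were negative control wells for no effect and 2.5 mM tranylcypromine positive control for full effect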
CYP2C9 inhib – blockers of cytochrome P450 2C9 activity – biochemical, luminescence, ADME assay, primary screen; inhibition, % at 5 µM; P11712; AID 777, 2007; 96,000 tested, 20% active; CYP2C9 Supersomes, luciferin-H conversion;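 active means blocking of liver enzyme CYP2C9 beyond about 50% at 5 µM, limit read from the data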
Target sequence (P11712 whole entry, looked up): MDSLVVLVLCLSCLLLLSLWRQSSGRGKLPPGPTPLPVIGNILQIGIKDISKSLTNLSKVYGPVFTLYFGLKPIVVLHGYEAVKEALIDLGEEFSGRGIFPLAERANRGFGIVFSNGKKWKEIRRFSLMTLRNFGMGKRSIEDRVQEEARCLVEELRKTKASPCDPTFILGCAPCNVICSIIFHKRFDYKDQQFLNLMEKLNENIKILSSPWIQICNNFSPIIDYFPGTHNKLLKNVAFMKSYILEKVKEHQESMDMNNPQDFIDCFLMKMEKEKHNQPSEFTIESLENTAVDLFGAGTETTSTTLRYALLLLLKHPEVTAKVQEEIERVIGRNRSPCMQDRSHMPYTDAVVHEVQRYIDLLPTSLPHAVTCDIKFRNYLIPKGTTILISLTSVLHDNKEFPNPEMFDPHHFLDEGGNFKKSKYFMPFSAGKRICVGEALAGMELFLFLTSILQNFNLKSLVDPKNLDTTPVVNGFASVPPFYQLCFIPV
CYP2C9 act – human CYP2C9 activators, primary screen, biochemical, luminescence. Cytochrome P450 2C9 (Homo sapiens), P11712. recombinant CYP2C9, luciferin-H conversion; active compounds read high; factor 1 = untreated enzyme, 0 = blocked. activation factor at 5 µM. 96,000 tested, 1.4% active. AID 1024, 2008;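 active means activation factor of 2 or more for CYP2C9 at a 5 µM dose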;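 further: 0 = sulfaphenazole-blocked wells and 1 = vehicle-only wells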
Active calls of the source: *. Compounds with a hit are over-represented: about 28% of the library has one in this group of screens.

Screening Cc1cc(OCCCn2ccnc2)ccc1C(C)C returned PTK2B oligo ant 0.28.
Cc1ccc2oc(=O)n(Cc3ccccc3OC(C)C)c2c1 was read as CYP2C19 act 0.1, PTK2B oligo ant -0.44, CYP2C19 inhib 85.5*, CYP2C9 inhib 85.4* and CYP2C9 act 0.1.
`Cc1nc(-c2ccccc2)sc1C(N)=O` gave CYP2C19 act 0.8, PTK2B oligo ant 0.5, CYP2C19 inhib 22.3, CYP2C9 inhib 36.4 and CYP2C9 act 0.6.
COC(=O)C1=C(C)N(c2cc(Cl)cc(Cl)c2)C(=O)C1 was read as CYP2C19 act 0.4, PTK2B oligo ant 1.12, CYP2C19 inhib 62.4*, CYP2C9 inhib 1.9 and CYP2C9 act 1.
O=C(C1=COCCO1)N1CCN(S(=O)(=O)c2cccc(Cl)c2Cl)CC1 was read as CYP2C19 act 0.7, PTK2B oligo ant 0.38, CYP2C19 inhib 25.4, CYP2C9 inhib 16.8 and CYP2C9 act 0.8.
For COC(=O)CSc1nc(N)c2c3c(sc2n1)CCCC3 the results were CYP2C19 act 0.1, PTK2B oligo ant 0.05, CYP2C19 inhib 86.0*, CYP2C9 inhib 65.4* and CYP2C9 act 0.3.
Cc1cc(C(=O)N2CCCc3ccccc32)no1 was read as CYP2C19 act 0.7, PTK2B oligo ant 0.18, CYP2C19 inhib 32.8, CYP2C9 inhib -69.3 and CYP2C9 act 1.7.
`COc1ccc(NC(=S)NC(NC(=O)c2cccc3ccccc23)C(Cl)(Cl)Cl)c([N+](=O)[O-])c1` (stereo not drawn) gave CYP2C19 act 0.8, PTK2B oligo ant -0.8, CYP2C19 inhib 19.3, CYP2C9 inhib 83.3* and CYP2C9 act 0.2.
Screening COc1cccc(C2C(C#N)=C(N)OC(C(C)(C)C)=C2C#N)c1 (stereo not drawn) returned CYP2C19 act 0.2, PTK2B oligo ant 0.44, CYP2C19 inhib 84.9*, CYP2C9 inhib 94.0* and CYP2C9 act 0.1.
For O=C(CSc1oc(-c2ccc(F)cc2)nc1S(=O)(=O)c1ccc(F)cc1)NCC1CCCO1 (stereo not drawn) the results were PTK2B oligo ant -0.67.
Screening CCOc1cccc2cc(-c3nnc(NCc4ccco4)s3)c(=O)oc12 returned CYP2C19 act 0.9, PTK2B oligo ant 0.19, CYP2C19 inhib 10.1, CYP2C9 inhib -189.8 and CYP2C9 act 2.9*.
Screening O=[N+]([O-])c1ccccc1NCCNS(=O)(=O)c1ccc(Cl)cc1 returned PTK2B oligo ant -0.62.
`COc1ccc(CCN(C(=O)c2cccc(F)c2)C2CC(=O)N(c3ccc(OC)cc3)C2=O)cc1` (stereo not drawn) gave CYP2C19 act 0.3, PTK2B oligo ant -1.36, CYP2C19 inhib 67.4*, CYP2C9 inhib 53.3* and CYP2C9 act 0.5.
For Cc1ccc(C2C(C(=O)O)c3ccccc3C(=O)N2C)c(C)c1 (stereo not drawn) the results were PTK2B oligo ant -0.11.
`O=C(Nc1nc2ccccc2s1)c1cnccn1` gave CYP2C19 act 0.3, PTK2B oligo ant 0.4, CYP2C19 inhib 65.4*, CYP2C9 inhib 29.3 and CYP2C9 act 0.7.
For CCCn1c(SCC(=O)Nc2ccccc2CC)nnc1C(C)C the results were CYP2C19 act 0.8, PTK2B oligo ant 0.72, CYP2C19 inhib 20.1, CYP2C9 inhib -5.2 and CYP2C9 act 1.1.
Screening S=C(NCc1ccco1)Nc1ccc(Cl)c(Cl)c1 returned CYP2C19 act 0.5, PTK2B oligo ant 0.63, CYP2C19 inhib 53.1*, CYP2C9 inhib 36.4 and CYP2C9 act 0.6.
Screening O=C1CCc2cc(S(=O)(=O)N3CCCC3C(=O)NC3CCCCCCC3)ccc2N1 (stereo not drawn) returned CYP2C19 act 0.8, CYP2C19 inhib 19.6, CYP2C9 inhib 80.7* and CYP2C9 act 0.2.
CCCCN(C(=O)CNC(=O)c1ccco1)C(C(=O)NC1CCCCC1)c1ccc(OC)cc1OC (stereo not drawn) was read as CYP2C19 act 0.8, PTK2B oligo ant -0.08, CYP2C19 inhib 15.7, CYP2C9 inhib 8.2 and CYP2C9 act 0.9.
Screening CN(C)S(=O)(=O)c1ccc2c(c1)c(=O)c(C(=O)NCCCN1CCCCCC1)cn2C returned CYP2C19 act 1, CYP2C19 inhib -0.2, CYP2C9 inhib 13.3 and CYP2C9 act 0.9.
O=C(c1cccc2c1-c1ccccc1/C2=N/O)N1CCCCC1 was read as CYP2C19 act 0.5, PTK2B oligo ant -2.38, CYP2C19 inhib 50.7*, CYP2C9 inhib 49.5 and CYP2C9 act 0.5.
Screening Cc1cccc(C)c1NC(=O)C/C(N)=N/O returned CYP2C19 act 0.9, PTK2B oligo ant 0.7, CYP2C19 inhib 13.1, CYP2C9 inhib 10.8 and CYP2C9 act 0.9.
Screening c1ccc(Cn2nnnc2C(c2cccnc2)N2CCN(c3ccccc3)CC2)cc1 (stereo not drawn) returned CYP2C19 act 0.9, PTK2B oligo ant -2.33, CYP2C19 inhib 14.5, CYP2C9 inhib 19.0 and CYP2C9 act 0.8.
Screening O[C@@H](CNC[C@H](O)c1ccccc1)c1ccccc1 returned PTK2B oligo ant 0.21.
For Fc1ccc(CNc2ccc(CNc3ncn[nH]3)cc2)cc1 the results were CYP2C19 act 0.4, PTK2B oligo ant -0.78, CYP2C19 inhib 64.0*, CYP2C9 inhib 32.6 and CYP2C9 act 0.7.
COc1ccc(Cn2c(=O)oc3ccc(C)cc32)cc1OC was read as CYP2C19 act 0, PTK2B oligo ant -0.5, CYP2C19 inhib 98.3*, CYP2C9 inhib 79.4* and CYP2C9 act 0.2.
For N/C(CCN1CCCCC1)=N/O the results were CYP2C19 act 1, PTK2B oligo ant 0.65, CYP2C19 inhib -1.1, CYP2C9 inhib -10.6 and CYP2C9 act 1.1.
`O=[N+]([O-])c1ccc(-c2cc(-c3ccncc3)nc3ccc4ccccc4c23)cc1` gave CYP2C19 act 1, PTK2B oligo ant -0.08, CYP2C19 inhib 4.2, CYP2C9 inhib 26.3 and CYP2C9 act 0.7.
Cc1noc(C)c1COC(=O)c1cccnc1SCC(=O)Nc1ccc2c(c1)OCO2 was read as CYP2C19 act 0.7, PTK2B oligo ant 0.93, CYP2C19 inhib 28.4, CYP2C9 inhib 74.0* and CYP2C9 act 0.3.
`CCCc1nc2ccccc2c(C(=O)OCC(=O)Nc2ccc(S(=O)(=O)N3CCOCC3)cc2)c1CC` gave CYP2C19 act 0.9, PTK2B oligo ant -4.55*, CYP2C19 inhib 7.7, CYP2C9 inhib 75.5* and CYP2C9 act 0.2.
